Data published in the supplement of paper PMC6555819.

Columns and labels:
Assay in all cases: PBM binding z-score (relative to random genomic background probes); higher = stronger binding; sequences stand for … in GC…GCGATTGACAGCGTAGAATGAAGG
[1] = system: FXR:RXRa (NR concentration 270 nM, RXRa partner concentration 90 nM)
In short: (§1)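 Scanned fluorescence from custom Agilent 4×180K protein-binding microarrays was regression-normalized. Binding z-scores use random background probes as reference. Ligand-free nuclear receptor dimers were incubated on the arrays for 1 h and detected with antibodies against each partner (one per run).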

[2] = system: LXRa:RXRa (NR concentration 270 nM, RXRa partner concentration 90 nM)
In short: as §1

[3] = system: LXRa homodimer (NR concentration 270 nM)
In short: as §1

[4] = system: LXRb:RXRa (NR concentration 270 nM, RXRa partner concentration 90 nM)
In short: as §1

[5] = system: LXRb homodimer (NR concentration 270 nM)
In short: as §1

[6] = system: PPARa:RXRa (NR concentration 270 nM, RXRa partner concentration 90 nM)
In short: as §1

[7] = system: PPARg:RXRa (NR concentration 180 nM, RXRa partner concentration 90 nM)
In short: as §1

[8] = system: PPARg:RXRa 270nM:90nM, anti-RXR (NR concentration 270 nM, RXRa partner concentration 90 nM)
In short: as §1

[9] = system: PPARg:RXRa 30nM:10nM, anti-RXR (NR concentration 30 nM, RXRa partner concentration 10 nM)
In short: as §1

[10] = system: PPARg:RXRa 90nM:30nM, anti-RXR (NR concentration 90 nM, RXRa partner concentration 30 nM)
In short: as §1

Sequence: CGTCCAAGGTCAGAGTGGTCAGTGAATGCCGAGT
- PBM binding z-score [1]: 4.91
- PBM binding z-score [2]: 3.23
- PBM binding z-score [3]: 0.338
- PBM binding z-score [4]: 2.49
- PBM binding z-score [5]: -0.0536
- PBM binding z-score [6]: 3.83
- PBM binding z-score [7]: 1.79
- PBM binding z-score [8]: 2.5
- PBM binding z-score [9]: 0.0236
- PBM binding z-score [10]: 1.35

Sequence: CTCGAACGGTCGTGCTCAGGTGAGTATACCAAAC
- PBM binding z-score [1]: -0.183
- PBM binding z-score [2]: -0.208
- PBM binding z-score [3]: -0.21
- PBM binding z-score [4]: -0.274
- PBM binding z-score [5]: -0.517
- PBM binding z-score [6]: -0.309
- PBM binding z-score [7]: -0.285
- PBM binding z-score [8]: -0.662
- PBM binding z-score [9]: -0.759
- PBM binding z-score [10]: -1.01

Sequence: AATATAGGGTCACTAGGCCAGAGTAGGTACGAAT
- PBM binding z-score [1]: 6.26
- PBM binding z-score [2]: 5.13
- PBM binding z-score [3]: 0.894
- PBM binding z-score [4]: 4.07
- PBM binding z-score [5]: 0.704
- PBM binding z-score [6]: 5.67
- PBM binding z-score [7]: 8.45
- PBM binding z-score [8]: 6.68
- PBM binding z-score [9]: 3.94
- PBM binding z-score [10]: 5.68

Sequence: TCTTGTAGATCATGCAGGTTAAGAAAGCCTGAGT
- PBM binding z-score [1]: 0.492
- PBM binding z-score [2]: 0.415
- PBM binding z-score [3]: -0.144
- PBM binding z-score [4]: 0.657
- PBM binding z-score [5]: -0.00581
- PBM binding z-score [6]: 1.14
- PBM binding z-score [7]: -0.222
- PBM binding z-score [8]: 1.51
- PBM binding z-score [9]: 2.51
- PBM binding z-score [10]: 2.08

Sequence: ACTCGGAGGACACAGGTCAGAGCTACGCCAGTGA
- PBM binding z-score [1]: 1.4
- PBM binding z-score [2]: 1.18
- PBM binding z-score [3]: 0.294
- PBM binding z-score [4]: 0.96
- PBM binding z-score [5]: -0.518
- PBM binding z-score [6]: 2.18
- PBM binding z-score [7]: 2.85
- PBM binding z-score [8]: 3.06
- PBM binding z-score [9]: 1.09
- PBM binding z-score [10]: 2.71

Sequence: CCTAGTTGGTCAGGAGGTCACACAACGGATATGA
- PBM binding z-score [1]: 3.71
- PBM binding z-score [2]: 3.52
- PBM binding z-score [3]: 1.69
- PBM binding z-score [4]: 3.53
- PBM binding z-score [5]: 0.623
- PBM binding z-score [6]: 4.25
- PBM binding z-score [7]: 3.47
- PBM binding z-score [8]: 4.16
- PBM binding z-score [9]: 1.47
- PBM binding z-score [10]: 3.3

Sequence: ATCTCTAGGTTAGACTCAGTTCAGTGAAGAACGC
- PBM binding z-score [1]: 1
- PBM binding z-score [2]: 1.74
- PBM binding z-score [3]: 1.7
- PBM binding z-score [4]: 1.12
- PBM binding z-score [5]: 1.27
- PBM binding z-score [6]: 0.772
- PBM binding z-score [7]: 0.251
- PBM binding z-score [8]: 0.742
- PBM binding z-score [9]: 0.423
- PBM binding z-score [10]: 0.508

Sequence: CCGTGTAGGTTATGGGGCATTCAGGCAACGGTGA
- PBM binding z-score [1]: 0.503
- PBM binding z-score [2]: 0.731
- PBM binding z-score [3]: 0.151
- PBM binding z-score [4]: 0.984
- PBM binding z-score [5]: 0.31
- PBM binding z-score [6]: 2.13
- PBM binding z-score [7]: 2.03
- PBM binding z-score [8]: 3.57
- PBM binding z-score [9]: 1.74
- PBM binding z-score [10]: 3.16

Sequence: ACTTACGGGTCAGCGAGGTTATAGCACGCGTATA
- PBM binding z-score [1]: 4.94
- PBM binding z-score [2]: 3.87
- PBM binding z-score [3]: 0.399
- PBM binding z-score [4]: 3.41
- PBM binding z-score [5]: 0.42
- PBM binding z-score [6]: 4.9
- PBM binding z-score [7]: 3.94
- PBM binding z-score [8]: 4.15
- PBM binding z-score [9]: 1.13
- PBM binding z-score [10]: 2.59

Sequence: ATATGTAAGTTACATCCGGGTCATTCAGGCTATG
- PBM binding z-score [1]: 1.87
- PBM binding z-score [2]: 2.38
- PBM binding z-score [3]: 0.923
- PBM binding z-score [4]: 2.19
- PBM binding z-score [5]: 0.757
- PBM binding z-score [6]: 2.83
- PBM binding z-score [7]: 1.41
- PBM binding z-score [8]: 1.44
- PBM binding z-score [9]: 0.868
- PBM binding z-score [10]: 1.01

Sequence: ATCTCTAGGTAAAGATAGTTGAGTGAATGCAAAT
- PBM binding z-score [1]: 0.323
- PBM binding z-score [2]: 0.358
- PBM binding z-score [3]: -0.0172
- PBM binding z-score [4]: 0.23
- PBM binding z-score [5]: 0.435
- PBM binding z-score [6]: 0.437
- PBM binding z-score [7]: 0.538
- PBM binding z-score [8]: 0.246
- PBM binding z-score [9]: 0.222
- PBM binding z-score [10]: 0.29

Sequence: TCAGAGAGGTGAAGGTAACTCAGGTACGCAGTCG
- PBM binding z-score [1]: 1.22
- PBM binding z-score [2]: 2.12
- PBM binding z-score [3]: -0.198
- PBM binding z-score [4]: 0.909
- PBM binding z-score [5]: -0.432
- PBM binding z-score [6]: 2.27
- PBM binding z-score [7]: 1.23
- PBM binding z-score [8]: 2.64
- PBM binding z-score [9]: 3.84
- PBM binding z-score [10]: 3.09

Sequence: CTCGAAAGGTCCTGCTCAGGTGAGTATACCAAAC
- PBM binding z-score [1]: 0.485
- PBM binding z-score [2]: 0.0121
- PBM binding z-score [3]: -0.23
- PBM binding z-score [4]: 0.151
- PBM binding z-score [5]: -0.603
- PBM binding z-score [6]: 0.515
- PBM binding z-score [7]: -0.342
- PBM binding z-score [8]: 0.119
- PBM binding z-score [9]: -0.0279
- PBM binding z-score [10]: -0.0509

Sequence: GCTTACGGGTCAAAGGTTATCGCATGAATAGAAT
- PBM binding z-score [1]: 7.98
- PBM binding z-score [2]: 5.85
- PBM binding z-score [3]: 0.561
- PBM binding z-score [4]: 5.81
- PBM binding z-score [5]: 0.413
- PBM binding z-score [6]: 6.94
- PBM binding z-score [7]: 11.7
- PBM binding z-score [8]: 9.26
- PBM binding z-score [9]: 8.55
- PBM binding z-score [10]: 10.3

Sequence: TAGCCTAGGCCATGCGGGCCAGTATAGTGTCGGC
- PBM binding z-score [1]: -0.771
- PBM binding z-score [2]: -1.17
- PBM binding z-score [3]: -0.671
- PBM binding z-score [4]: -1.47
- PBM binding z-score [5]: -1.47
- PBM binding z-score [6]: -0.776
- PBM binding z-score [7]: -0.313
- PBM binding z-score [8]: -1.06
- PBM binding z-score [9]: -0.847
- PBM binding z-score [10]: -1.18

Sequence: ACAGACAGCTGATGAAGGTAACTCAGGCTATCAT
- PBM binding z-score [1]: -0.294
- PBM binding z-score [2]: -0.43
- PBM binding z-score [3]: -0.191
- PBM binding z-score [4]: -0.692
- PBM binding z-score [5]: -0.451
- PBM binding z-score [6]: -0.305
- PBM binding z-score [7]: 0.649
- PBM binding z-score [8]: -0.383
- PBM binding z-score [9]: -0.233
- PBM binding z-score [10]: 0.0374

Sequence: AATACAGGGTCACTAGCCCAGAGTAGGTACGAAT
- PBM binding z-score [1]: 5.41
- PBM binding z-score [2]: 4.89
- PBM binding z-score [3]: 1.13
- PBM binding z-score [4]: 3.8
- PBM binding z-score [5]: 0.946
- PBM binding z-score [6]: 5.41
- PBM binding z-score [7]: 5.91
- PBM binding z-score [8]: 5.2
- PBM binding z-score [9]: 2.09
- PBM binding z-score [10]: 4.01

Sequence: CCTAGCAGTCCAGGGTCACTCAAGCATTTCGCTT
- PBM binding z-score [1]: 1.93
- PBM binding z-score [2]: 1.87
- PBM binding z-score [3]: -0.123
- PBM binding z-score [4]: 2.26
- PBM binding z-score [5]: -0.47
- PBM binding z-score [6]: 3.08
- PBM binding z-score [7]: 0.115
- PBM binding z-score [8]: 1.17
- PBM binding z-score [9]: -0.788
- PBM binding z-score [10]: 0.355

Sequence: ATCTCTAGGTAACACTCAGTTCAGTGAAGAACGC
- PBM binding z-score [1]: 0.92
- PBM binding z-score [2]: 1.1
- PBM binding z-score [3]: 0.849
- PBM binding z-score [4]: 0.889
- PBM binding z-score [5]: 1.26
- PBM binding z-score [6]: 1.07
- PBM binding z-score [7]: 0.692
- PBM binding z-score [8]: 0.736
- PBM binding z-score [9]: 0.527
- PBM binding z-score [10]: 0.515

Sequence: GTACCAACGTGAATAGGTCGTTGATGAGTAGGCG
- PBM binding z-score [1]: -0.282
- PBM binding z-score [2]: -0.216
- PBM binding z-score [3]: -0.491
- PBM binding z-score [4]: -0.2
- PBM binding z-score [5]: -0.829
- PBM binding z-score [6]: 0.267
- PBM binding z-score [7]: 0.588
- PBM binding z-score [8]: -0.017
- PBM binding z-score [9]: -0.124
- PBM binding z-score [10]: -0.176

Sequence: ATCTCTAGGTAAGACTCAGTTAAGTGAAGAACGC
- PBM binding z-score [1]: 0.573
- PBM binding z-score [2]: 0.359
- PBM binding z-score [3]: 0.508
- PBM binding z-score [4]: 0.191
- PBM binding z-score [5]: 0.75
- PBM binding z-score [6]: 0.00438
- PBM binding z-score [7]: 0.0664
- PBM binding z-score [8]: -0.0342
- PBM binding z-score [9]: 0.242
- PBM binding z-score [10]: -0.00989

Sequence: AGTCAAAGTTCTCTAGGTAACGTAAGATTCAGCT
- PBM binding z-score [1]: 0.109
- PBM binding z-score [2]: -0.065
- PBM binding z-score [3]: 0.22
- PBM binding z-score [4]: 0.0719
- PBM binding z-score [5]: -0.356
- PBM binding z-score [6]: 0.668
- PBM binding z-score [7]: 0.831
- PBM binding z-score [8]: 1.19
- PBM binding z-score [9]: 0.092
- PBM binding z-score [10]: 0.81

Sequence: GCTGCTAGGGCAACTGATGGTCAGCTAAAGCTCG
- PBM binding z-score [1]: -0.599
- PBM binding z-score [2]: -0.0812
- PBM binding z-score [3]: -0.858
- PBM binding z-score [4]: -0.846
- PBM binding z-score [5]: -0.673
- PBM binding z-score [6]: -0.536
- PBM binding z-score [7]: -0.394
- PBM binding z-score [8]: -0.642
- PBM binding z-score [9]: -1.04
- PBM binding z-score [10]: -0.914

Sequence: ATCGAAAGGTTGAGGTGAGTATAGAGAAAGGGAA
- PBM binding z-score [1]: 0.898
- PBM binding z-score [2]: 0.95
- PBM binding z-score [3]: -0.00942
- PBM binding z-score [4]: 0.744
- PBM binding z-score [5]: 0.158
- PBM binding z-score [6]: 1.86
- PBM binding z-score [7]: 0.625
- PBM binding z-score [8]: 0.616
- PBM binding z-score [9]: 0.531
- PBM binding z-score [10]: 0.337
